Results reported in PubChem BioAssay AID1159580 (chemical genetic matrix, 2015).
Values joined by “and” are separate entries in the source; they are usually repeats but may differ in a detail not shown here. Equal entries are not always repeated. Hit rate of the full screen: of about 5,500 compounds, about 2,000 (36%) were called active. Not shown: some 18% with an inconclusive outcome. No stated cut-off is given here; in the data, active means normalized growth mostly below about 0.91 (no sharp cut-off); inconclusive means no clear call, values can overlap the other calls; inactive means mostly above about 0.92. Some of the results follow.

Assay: chemical genetic growth profiling, strain panel (AID 1159580);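 further: tested at 20 µM; growth read once vehicle control cultures reached saturation at 30 °C; 1 = growth at the plate median or of vehicle wells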
Settings: S. cerevisiae deletion strains, growth OD

Measured: normalized growth

c1coc(CNc2ncnc3nc[nH]c23)c1
inactive: locus YAL013W, strain DEP1, stronger effect = lower value 0.998 | locus YAL021C, strain ccr4, stronger effect = lower value 0.995 | locus YAL026C, strain drs2, stronger effect = lower value 0.997 | locus YAL030W, strain snc1, stronger effect = lower value 1 | locus YBL061C, strain skt5, stronger effect = lower value 0.997 | locus YBR009C, strain hhf1, stronger effect = lower value 0.988 | locus YBR021W, strain FUR4, stronger effect = lower value 1.02 | locus YBR023C, strain chs3, stronger effect = lower value 0.996 | locus YBR171W, strain sec66, stronger effect = lower value 0.994 | locus YBR229C, strain ROT2, stronger effect = lower value 1.01 | locus YBR231C, strain swc5, stronger effect = lower value 1 | locus YBR279W, strain paf1, stronger effect = lower value 1 | locus YCL011C, strain gbp2, stronger effect = lower value 1 | locus YCL016C, strain dcc1, stronger effect = lower value 1 | locus YCL029C, strain bik1, stronger effect = lower value 0.991 | locus YCL061C, strain MRC1, stronger effect = lower value 1.01 | locus YCL069W, strain vba3, stronger effect = lower value 0.999 | locus YCR088W, strain abp1, stronger effect = lower value 0.991 | locus YDL005C, strain med2, stronger effect = lower value 0.995 | locus YDL035C, strain GPR1, stronger effect = lower value 1.01 | locus YDL040C, strain nat1, stronger effect = lower value 0.996 | locus YDL074C, strain BRE1, stronger effect = lower value 0.997 | locus YDL101C, strain DUN1, stronger effect = lower value 0.995 | locus YDL134C, strain PPH21, stronger effect = lower value 1.01 | locus YDL185W, strain tfp1, stronger effect = lower value 0.964 | locus YDL192W, strain arf1, stronger effect = lower value 0.99 | locus YDR001C, strain nth1, stronger effect = lower value 0.993 | locus YDR069C, strain doa4, stronger effect = lower value 1 | locus YDR101C, strain arx1, stronger effect = lower value 0.996 | locus YDR137W, strain rgp1, stronger effect = lower value 0.964 | locus YDR150W, strain NUM1, stronger effect = lower value 0.992 | locus YDR159W, strain sac3, stronger effect = lower value 0.974 | locus YDR162C, strain NBP2, stronger effect = lower value 0.992 | locus YDR195W, strain ref2 0.974 | locus YDR297W, strain sur2, stronger effect = lower value 0.997 | locus YDR318W, strain mcm21, stronger effect = lower value 0.995 | locus YDR334W, strain swr1, stronger effect = lower value 1.01 | locus YDR335W, strain msn5, stronger effect = lower value 1.01 | locus YDR388W, stronger effect = lower value 1 | locus YDR392W, strain spt3, stronger effect = lower value 0.991 | locus YDR502C, strain sam2, stronger effect = lower value 1.01 | locus YEL003W, strain gim4, stronger effect = lower value 1 | locus YEL037C, strain rad23, stronger effect = lower value 0.998 | locus YEL061C, strain CIN8 (second series), stronger effect = lower value 0.997 | locus YEL061C, strain CIN8, stronger effect = lower value 0.995 | locus YER015W, strain faa2, stronger effect = lower value 1 | locus YER016W, strain bim1, stronger effect = lower value 0.99 | locus YER110C, stronger effect = lower value 0.999 | locus YER111C, strain swi4, stronger effect = lower value 0.986 | locus YER155C, strain BEM2 (second series), stronger effect = lower value 0.97 | locus YER155C, strain BEM2, stronger effect = lower value 0.999 | locus YER167W, strain BCK2, stronger effect = lower value 1 | locus YFR010W, strain ubp6, stronger effect = lower value 1 | locus YGL078C, strain dbp3, stronger effect = lower value 0.992 | locus YGL086W, strain mad1, stronger effect = lower value 1 | locus YGL167C, strain pmr1, stronger effect = lower value 1 | locus YGL173C, strain kem1, stronger effect = lower value 0.993 | locus YGL227W, strain vid30, stronger effect = lower value 0.993 | locus YGL240W, strain doc1, stronger effect = lower value 0.996 | locus YGL248W, strain PDE1, stronger effect = lower value 1.02 | locus YGL253W, strain hxk2, stronger effect = lower value 0.995 | locus YGR078C, strain PAC10, stronger effect = lower value 0.994 | locus YGR135W, strain pre9, stronger effect = lower value 0.997 | locus YGR229C, strain SMI1, stronger effect = lower value 1 | locus YGR252W, strain gcn5, stronger effect = lower value 1.19 | locus YHR013C, strain ard1, stronger effect = lower value 0.983 | locus YHR027C, strain rpn1, stronger effect = lower value 1 | locus YHR030C, strain SLT2, stronger effect = lower value 0.998 and 0.973 | locus YHR079C, strain IRE1 (second series), stronger effect = lower value 0.996 | locus YHR079C, strain IRE1, stronger effect = lower value 0.964 | locus YHR094C, strain hxt1, stronger effect = lower value 0.957 | locus YHR129C, strain ARP1, stronger effect = lower value 0.999 | locus YHR142W, strain chs7, stronger effect = lower value 0.992 | locus YHR200W, strain rpn10, stronger effect = lower value 0.986 | locus YIL066C, strain RNR3, stronger effect = lower value 1.01 | locus YIL073C, strain SPO22, stronger effect = lower value 0.978 | locus YIL125W, strain kgd1, stronger effect = lower value 0.988 | locus YIR030C, strain dcg1, stronger effect = lower value 0.998 | locus YJL092W, strain hpr5, stronger effect = lower value 0.995 | locus YJL095W, strain BCK1 (second series), stronger effect = lower value 0.994 | locus YJL095W, strain BCK1, stronger effect = lower value 0.985 and 0.986 | locus YJL115W, strain asf1, stronger effect = lower value 1 | locus YJL129C, strain trk1, stronger effect = lower value 1.02 | locus YJL134W, strain LCB3, stronger effect = lower value 0.997 | locus YJL154C, strain vps35, stronger effect = lower value 0.997 | locus YJL164C, strain tpk1, stronger effect = lower value 0.997 | locus YJL166W, strain qcr8, stronger effect = lower value 1 | locus YJL168C, strain set2, stronger effect = lower value 0.996 | locus YJL187C, strain SWE1 (second series), stronger effect = lower value 0.992 | locus YJR043C, strain POL32, stronger effect = lower value 0.985 | locus YJR066W, strain TOR1, stronger effect = lower value 0.912
